14 compounds from PubChem BioAssay can be followed below.

The source made the active and inactive calls.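 Rule for the calls, unless noted: active = fluorescence slope after compound addition differing from the mean of all screened samples at 99.7% confidence, in either direction; inactive = the rest.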

Assay [1] is described as follows: inhibitors of TNFa-induced NFkB p65 translocation, primary screen, imaging, HUVEC, MLSMR starter and 10KST1 sets (AID 438;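 active = inhibition above 20% together with a positive visual image hit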;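 note: compound added about 3h40 before a 20 min TNFalpha stimulation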;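 for inhibition: signal is the nuclear over cytoplasmic p65 intensity ratio per well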). The settings on record: HUVEC TNFa-induced p65 nuclear translocation; cell count: measured here: nuclei count (cytotoxicity indicator), at 2.08 µM; inhibition: at 2 µM, stronger effect = higher value, 0% TNFa-plus-vehicle, 100% no-TNFa wells.
Assay [2] in a line: inhibitors of mutant huntingtin aggregation, primary screen, imaging, exon1htt(103Q)mCFP cells, high-content imaging (AID 483;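 active = visual image review flags a hit and inhibition of aggregation exceeds 20%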;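 note: compound exposure lasted 3 days before fixation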;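 for nuclei count: percent of the per-plate median nuclei count of sample wells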). The note with it: exon1htt(103Q)mCFP cell line, aggregate imaging, at 2 µM; inhibition of aggregation: stronger effect = higher value; nuclei count: measured here: cell count, toxicity.
Assay [3] in a line: inhibitors of E-selectin induction by TNFa, primary screen, imaging, HUVEC, immunofluorescence, MLSMR starter and 10KST1 sets (AID 487;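 active = visually confirmed hit in the image check and inhibition above 20%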;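 for inhibition: signal is fraction of cell area covered by stained E-selectin grains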;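 for nuclei count: 100% = median nuclei count of all wells on the same plate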). The settings on record: HUVEC TNFalpha-induced E-selectin immunofluorescence imaging, at 2 µM; inhibition: stronger effect = higher value; nuclei count: measured here: cell number, toxicity.
For assay [4], the target named is Voltage-gated potassium channel subunit beta-2 (Rattus norvegicus) (UniProt P62483). Put plainly: KvBeta enzyme negative modulators, primary screen, biochemical, NADPH fluorescence (AID 622;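 active = fluorescence slope higher than the sample average by over 3 SD, cut at about -0.22 in these data, passing the limit was not always enough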;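 note: slope of raw intensity against log time taken from 70 to 1610 s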). The note with it: recombinant KvBeta, 4-cyanobenzaldehyde reduction, at 10 µM, stronger effect = higher value.
For assay [5] the target is unchanged. Put plainly: KvBeta positive modulators, primary screen, biochemical, NADPH fluorescence (AID 623;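 active = NADPH fluorescence slope more negative than the mean of all samples by about 3 SD, 99.7% confidence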;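 note: fluorescence intensity change per second fitted from 20 to 320 s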). The settings on record: Recombinant KvBeta, NADPH fluorescence decrease slope, 10 min; at 10 µM; stronger effect = lower value.
Assay [6] has as its target Alpha-2C adrenergic receptor (Homo sapiens) (UniProt P18825). The experiment in a line: modulators of alpha2C/GIRK thallium flux, primary screen, cell-based, HEK293 alpha2C/GIRK1/2 (AID 624).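 Note: slope of fluorescence ratio to pre-addition baseline per second over 15 to 24 s.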 The note with it: thallium flux BTC fluorescence, at 10 µM, actives lie on both sides.
Assay [7] is described as follows: inhibitors of Sendai virus-induced IRF3 signaling, primary screen, TLR/RLR signaling modifier project, cell-based, Sendai virus stimulus, luciferase, 10K MLSCN set (AID 602276;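 active = inhibition at or above 50% at 10 µM; inactive = inhibition below 50%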;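 note: firefly luciferase from ISG56 promoter only with Renilla not read in this screen; 0% = Sendai virus plus DMSO and 100% = medium plus DMSO without virus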). The settings on record: HEK293 RL24 IRF3 luciferase reporter, at 10 µM, stronger effect = higher value. In general terms: Reporter assays use an easily measured gene product as a stand-in for the process of interest.

A short description of assay [8]: inhibitors of poly I:C-induced TLR3 signaling, primary screen, cell-based, poly I:C stimulus, luciferase, 10K MLSCN set (AID 602277;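 active = inhibition of the reporter signal at or above 50%; inactive = inhibition below 50%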). The note with it: HEK293-TLR3 RL24 IRF3 luciferase reporter, at 10 µM, stronger effect = higher value.

As a reminder, the inhibition is the relative decrease from the control value, in per cent.

Chain of Voltage-gated potassium channel subunit beta-2 (Rattus norvegicus) (P62483 whole entry, looked up): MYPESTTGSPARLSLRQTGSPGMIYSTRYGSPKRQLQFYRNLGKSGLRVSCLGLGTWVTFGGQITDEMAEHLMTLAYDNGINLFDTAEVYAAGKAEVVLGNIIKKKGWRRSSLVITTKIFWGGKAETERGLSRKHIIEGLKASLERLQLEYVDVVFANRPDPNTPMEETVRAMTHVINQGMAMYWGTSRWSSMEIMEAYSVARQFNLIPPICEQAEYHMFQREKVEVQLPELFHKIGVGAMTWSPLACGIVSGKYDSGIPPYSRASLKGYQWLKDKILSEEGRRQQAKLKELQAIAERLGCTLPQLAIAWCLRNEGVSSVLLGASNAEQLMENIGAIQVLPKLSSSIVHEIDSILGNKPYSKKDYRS
Chain of Alpha-2C adrenergic receptor (Homo sapiens) (P18825 whole entry, looked up): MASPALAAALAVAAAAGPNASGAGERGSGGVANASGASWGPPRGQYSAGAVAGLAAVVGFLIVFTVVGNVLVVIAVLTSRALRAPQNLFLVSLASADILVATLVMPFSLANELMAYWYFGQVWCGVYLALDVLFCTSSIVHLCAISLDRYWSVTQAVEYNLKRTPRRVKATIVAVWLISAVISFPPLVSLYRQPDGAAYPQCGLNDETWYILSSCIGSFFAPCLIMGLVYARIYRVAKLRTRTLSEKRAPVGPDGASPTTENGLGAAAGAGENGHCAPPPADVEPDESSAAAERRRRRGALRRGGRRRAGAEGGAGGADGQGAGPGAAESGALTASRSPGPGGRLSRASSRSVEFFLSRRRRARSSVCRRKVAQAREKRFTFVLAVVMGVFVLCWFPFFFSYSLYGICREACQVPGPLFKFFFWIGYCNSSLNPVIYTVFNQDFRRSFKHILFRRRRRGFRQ

For the compound `COc1ccc(CCNC(=O)C2=COCCO2)cc1`, the cell count in assay [1] is 596. Also, the inhibition in assay [1] is 4.2% (inactive); in assay [3], 53.6% (active); in assay [7], -14.5% (inactive); in assay [8], -26.2% (inactive). Besides, the inhibition of aggregation in assay [2] was 51.2% (active). The nuclei count in assay [2] worked out at 90.3%; in assay [3] it was 99.1%. The fluorescence slope in assay [4] was -0.545 (inactive). The NADPH fluorescence slope in assay [5] was -2.9e-05 (inactive). Also, in assay [6], the slope is 0.00546 (inactive).
Take `O=c1c2ccccc2nc(SCc2nnc(-c3ccccc3Br)o2)n1-c1ccccc1`: in assay [1], the cell count was 379. Further, the inhibition in assay [1] is 2.9% (inactive); in assay [3], -18.3% (inactive); in assay [7], 0.607% (inactive); in assay [8], 1.7% (inactive). In assay [2], the inhibition of aggregation is 5.3% (inactive). The nuclei count was 63.9% in assay [2] and 104% in assay [3]. Besides, in assay [4], the fluorescence slope is -0.573 (inactive). The NADPH fluorescence slope in assay [5] is -4.9e-05 (inactive). In addition, in assay [6], the slope is 0.00444 (inactive).
For `CC(C)OCCCNC(=O)c1cc2c(s1)CS(=O)(=O)C2`, the cell count in assay [1] turned out to be 215. Further, the inhibition was 1.9% (inactive) in assay [1], 25.9% (inactive) in assay [3], 5.68% (inactive) in assay [7] and 5.21% (inactive) in assay [8]. In addition, in assay [2], the inhibition of aggregation is 7.5% (inactive). Also, the results for the nuclei count in assay [2] and in assay [3] were 80.8% and 103%, respectively. The fluorescence slope in assay [4] is -0.352 (inactive). For the same compound, the NADPH fluorescence slope in assay [5] is -5.6e-05 (inactive). Also, the slope in assay [6] is 0.0057 (inactive).
Regarding `CCCCNC(=O)c1nc2ncc(Br)cn2n1`, the cell count in assay [1] is 665. Moreover, the inhibition in assay [1] is 0% (inactive); in assay [3], 56.5% (inactive); in assay [7], 12.8% (inactive); in assay [8] it was 22.4% (inactive). Further, the inhibition of aggregation in assay [2] was -12.4% (inactive). In addition, the figures for the nuclei count in assay [2] and in assay [3] were 109% and 81.1%, respectively. Further, the fluorescence slope in assay [4] is -0.442 (inactive). Besides, the NADPH fluorescence slope in assay [5] was -7.5e-05 (inactive). In addition, in assay [6], the slope is 0.00578 (inactive).
In the case of `COc1ccc(CCNC(=O)c2cnc3scc(C)n3c2=O)cc1OC`, in assay [1], the cell count stood at 573. Also, the inhibition in assay [1] was -5.3% (inactive); in assay [3] it was 19.7% (inactive); in assay [7] it was 6.05% (inactive); in assay [8], 33.9% (inactive). In addition, the inhibition of aggregation in assay [2] is -6% (inactive). Moreover, the nuclei count was 82.6% in assay [2] and 86.4% in assay [3]. In assay [4], the fluorescence slope was -0.411 (inactive). Also, in assay [5], the NADPH fluorescence slope was -6.2e-05 (inactive). The slope in assay [6] was 0.00579 (inactive).
`CC(C)c1nnc(NC(=O)c2cnccn2)s1`: in assay [1], the cell count turned out to be 425. The inhibition in assay [1] was -0.5% (inactive); in assay [3], -38.5% (inactive); in assay [7] it was -7.98% (inactive); in assay [8], -13.6% (inactive). Moreover, the inhibition of aggregation in assay [2] was -3.7% (inactive). Besides, the nuclei count in assay [2] is 103%; in assay [3] it was 105%. Moreover, the fluorescence slope in assay [4] was -0.479 (inactive). Further, the NADPH fluorescence slope in assay [5] was -4.7e-05 (inactive). Moreover, in assay [6], the slope is 0.00644 (inactive).
Regarding `CC(CC(=O)NC1CCSC1=O)c1ccccc1` (centres undefined), the cell count in assay [1] came out at 396. The inhibition in assay [1] was -4.2% (inactive); in assay [3] it was -43.3% (inactive); in assay [7], -7.84% (inactive); in assay [8], 17% (inactive). Moreover, in assay [2], the inhibition of aggregation is 8.2% (inactive). Besides, the nuclei count stood at 102% in assay [2] and 124% in assay [3]. Also, in assay [4], the fluorescence slope was -0.452 (inactive). In addition, the NADPH fluorescence slope in assay [5] was 3.8e-05 (inactive). Moreover, the slope in assay [6] was 0.00567 (inactive).
For `CCOC(=O)N1CCN(c2cc(=O)n(-c3cccc(Br)c3)c(=O)[nH]2)CC1`, the cell count in assay [1] stood at 532. In addition, the inhibition was -10.1% (inactive) in assay [1], -13.2% (inactive) in assay [3], -10.2% (inactive) in assay [7] and 15.4% (inactive) in assay [8]. In addition, in assay [2], the inhibition of aggregation was 0.9% (inactive). Moreover, the figures for the nuclei count in assay [2] and in assay [3] were 55.8% and 89.5%, respectively. The fluorescence slope in assay [4] is -0.564 (inactive). The NADPH fluorescence slope in assay [5] is -2e-05 (inactive). For the same compound, in assay [6], the slope is 0.00721 (inactive).
In the case of `O=c1oc2ccccc2cc1NCc1ccccc1O`, the cell count in assay [1] is 644. In addition, the inhibition was 2.1% (inactive) in assay [1], -19.5% (inactive) in assay [3], -15.8% (inactive) in assay [7] and -21.8% (inactive) in assay [8]. The inhibition of aggregation in assay [2] is -25% (inactive). Also, the nuclei count is 115% in assay [2] and 106% in assay [3]. Further, the fluorescence slope in assay [4] is -0.594 (inactive). Also, the NADPH fluorescence slope in assay [5] was -1.9e-05 (inactive). Besides, the slope in assay [6] is 0.00653 (inactive).
Consider `COc1cc(C(=O)NCCc2ccc3c(c2)OCCO3)ccc1OCC(=O)N1CCOCC1`, for which, in assay [1], the cell count was determined as 632. Moreover, the inhibition in assay [1] was 2.4% (inactive); in assay [3], -76.6% (inactive); in assay [7], 14.7% (inactive); in assay [8], 15.3% (inactive). For the same compound, in assay [2], the inhibition of aggregation was 11.3% (inactive). For the same compound, the nuclei count in assay [2] was determined as 87.3%; in assay [3], 96.6%. Further, the fluorescence slope in assay [4] was -0.298 (inactive). The NADPH fluorescence slope in assay [5] is -5.4e-05 (inactive). The slope in assay [6] was 0.00507 (inactive).
In the case of `CCOc1ccc(N(CC(=O)NCc2cccc(OC)c2)S(=O)(=O)c2c(C)noc2C)cc1`, the cell count in assay [1] was 362. For the same compound, the inhibition in assay [1] is -3.2% (inactive); in assay [3], -114% (inactive); in assay [7] it was -5.75% (inactive); in assay [8], -5.65% (inactive). Also, in assay [2], the inhibition of aggregation was 18.9% (inactive). Moreover, the results for the nuclei count in assay [2] and in assay [3] were 95% and 104%, respectively. In addition, the fluorescence slope in assay [4] is -0.415 (inactive). In assay [5], the NADPH fluorescence slope is 1.6e-05 (inactive). The slope in assay [6] was 0.00505 (inactive).
Regarding `Cc1ccccc1NC(=O)NCCCN1CCN(C2CCCCC2)CC1`, the cell count in assay [1] was 411. Further, the inhibition was -1.8% (inactive) in assay [1], -119% (inactive) in assay [3], 3.03% (inactive) in assay [7] and 13% (inactive) in assay [8]. Also, the inhibition of aggregation in assay [2] is 8.9% (inactive). Also, the values for the nuclei count in assay [2] and in assay [3] were 81.8% and 108%, respectively. In addition, the fluorescence slope in assay [4] is -0.61 (inactive). Further, in assay [5], the NADPH fluorescence slope is 2.5e-06 (inactive). Besides, the slope in assay [6] is 0.00551 (inactive).
On to `CCCS(=O)(=O)N1CCCC(C(=O)NC(C)c2ccc3c(c2)OCCO3)C1` (centres undefined), for which the cell count in assay [1] turned out to be 719. The inhibition in assay [1] is -10.9% (inactive); in assay [3], -26.6% (inactive); in assay [7], 9.72% (inactive); in assay [8] it was 13.6% (inactive). Besides, the inhibition of aggregation in assay [2] is 0.2% (inactive). The values for the nuclei count in assay [2] and in assay [3] were 101% and 100%, respectively. Besides, the fluorescence slope in assay [4] was -0.475 (inactive). Further, the NADPH fluorescence slope in assay [5] was 1.2e-05 (inactive). Further, in assay [6], the slope was 0.00535 (inactive).
On to `CCCS(=O)(=O)N1CCC(C(=O)NCCN2CCCC2)CC1`, for which, in assay [1], the cell count was 201. For the same compound, the inhibition in assay [1] is -6.8% (inactive); in assay [3], 30.3% (inactive); in assay [7] it was 13.8% (inactive); in assay [8] it was 19.2% (inactive). In assay [2], the inhibition of aggregation is 12.3% (inactive). In addition, the nuclei count was 104% in assay [2] and 70.1% in assay [3]. For the same compound, the fluorescence slope in assay [4] is -0.405 (inactive). Moreover, in assay [5], the NADPH fluorescence slope is -3.3e-05 (inactive). In addition, the slope in assay [6] was 0.00665 (inactive).
